The target in assay [1] is Rap guanine nucleotide exchange factor 3 (Homo sapiens) (UniProt O95398). In words: Confirmatory qHTS for antagonist of cAMP-regulated guanine nucleotide exchange factor 3 (EPAC1) (AID 1645880). Further: nearly all actives have a fitted effect of over 55% in size. Further: potency means the concentration at half of the fitted maximal effect. The method in brief: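 Released BODIPY-GDP fluoresces less than Rap1-bound BODIPY-GDP; the signal is followed at 480/540 nm at 5-min intervals over 30 min, after 5 min at room temperature. Reactions contain 100 nM EPAC1, 250 nM RAP1B-BODIPY-GDP and 50 uM GDP; results are normalized to ATA and DMSO.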
Rap guanine nucleotide exchange factor 3 (Homo sapiens), sequence (O95398 whole entry, looked up): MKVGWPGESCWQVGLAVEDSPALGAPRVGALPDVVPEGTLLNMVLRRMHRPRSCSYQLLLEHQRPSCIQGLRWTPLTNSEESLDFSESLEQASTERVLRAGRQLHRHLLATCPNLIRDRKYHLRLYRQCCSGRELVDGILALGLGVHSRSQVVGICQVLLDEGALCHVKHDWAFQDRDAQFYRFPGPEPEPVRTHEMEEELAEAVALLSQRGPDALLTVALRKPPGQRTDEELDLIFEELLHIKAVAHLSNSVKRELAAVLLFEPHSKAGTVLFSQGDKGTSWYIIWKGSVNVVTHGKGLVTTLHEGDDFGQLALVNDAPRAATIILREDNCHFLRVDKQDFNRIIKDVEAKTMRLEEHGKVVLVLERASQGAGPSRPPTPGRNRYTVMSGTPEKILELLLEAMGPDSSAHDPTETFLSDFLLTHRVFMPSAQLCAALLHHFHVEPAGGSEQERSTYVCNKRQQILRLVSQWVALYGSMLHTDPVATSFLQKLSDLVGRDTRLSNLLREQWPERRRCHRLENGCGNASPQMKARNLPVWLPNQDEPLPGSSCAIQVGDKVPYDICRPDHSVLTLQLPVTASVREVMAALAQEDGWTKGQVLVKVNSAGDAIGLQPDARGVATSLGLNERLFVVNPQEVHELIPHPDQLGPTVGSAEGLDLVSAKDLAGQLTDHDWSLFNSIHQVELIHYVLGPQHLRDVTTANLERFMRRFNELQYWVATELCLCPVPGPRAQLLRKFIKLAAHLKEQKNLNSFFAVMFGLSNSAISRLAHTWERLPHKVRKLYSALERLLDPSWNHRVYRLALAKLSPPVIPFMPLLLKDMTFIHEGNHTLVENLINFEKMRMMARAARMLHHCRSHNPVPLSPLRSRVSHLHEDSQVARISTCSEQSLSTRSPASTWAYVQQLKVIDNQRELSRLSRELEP
(In general: Quantitative high-throughput screening tests each substance at several concentrations.)

Assay [2] shares this target. In words: Confirmatory qHTS for agonist of cAMP-regulated guanine nucleotide exchange factor 3 (EPAC1) (AID 1645881). Further: nearly all actives have a fitted effect of over 75% in size. Further: potency means the concentration at half of the fitted maximal effect.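 On activation: EPAC1 catalysed release of BODIPY-GDP from Rap1B seen as fluorescence loss; 100% = effect of cAMP agonist control.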
Assay [3] deals with Rap guanine nucleotide exchange factor 4 (Homo sapiens) (UniProt Q8WZA2). Briefly: Confirmatory qHTS for agonist of cAMP-regulated guanine nucleotide exchange factor 4 (EPAC2) (AID 1645884).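 Further: nucleotide exchange releases bodipy-GDP from Rap1 and this lowers its fluorescence; nearly all actives have a fitted effect of over 65% in size.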 Further: potency means the concentration at half of the fitted maximal effect. On activation: on the % scale 0 is the no-effect control and ±100 the full control effect.
Rap guanine nucleotide exchange factor 4 (Homo sapiens), sequence (Q8WZA2 whole entry, looked up): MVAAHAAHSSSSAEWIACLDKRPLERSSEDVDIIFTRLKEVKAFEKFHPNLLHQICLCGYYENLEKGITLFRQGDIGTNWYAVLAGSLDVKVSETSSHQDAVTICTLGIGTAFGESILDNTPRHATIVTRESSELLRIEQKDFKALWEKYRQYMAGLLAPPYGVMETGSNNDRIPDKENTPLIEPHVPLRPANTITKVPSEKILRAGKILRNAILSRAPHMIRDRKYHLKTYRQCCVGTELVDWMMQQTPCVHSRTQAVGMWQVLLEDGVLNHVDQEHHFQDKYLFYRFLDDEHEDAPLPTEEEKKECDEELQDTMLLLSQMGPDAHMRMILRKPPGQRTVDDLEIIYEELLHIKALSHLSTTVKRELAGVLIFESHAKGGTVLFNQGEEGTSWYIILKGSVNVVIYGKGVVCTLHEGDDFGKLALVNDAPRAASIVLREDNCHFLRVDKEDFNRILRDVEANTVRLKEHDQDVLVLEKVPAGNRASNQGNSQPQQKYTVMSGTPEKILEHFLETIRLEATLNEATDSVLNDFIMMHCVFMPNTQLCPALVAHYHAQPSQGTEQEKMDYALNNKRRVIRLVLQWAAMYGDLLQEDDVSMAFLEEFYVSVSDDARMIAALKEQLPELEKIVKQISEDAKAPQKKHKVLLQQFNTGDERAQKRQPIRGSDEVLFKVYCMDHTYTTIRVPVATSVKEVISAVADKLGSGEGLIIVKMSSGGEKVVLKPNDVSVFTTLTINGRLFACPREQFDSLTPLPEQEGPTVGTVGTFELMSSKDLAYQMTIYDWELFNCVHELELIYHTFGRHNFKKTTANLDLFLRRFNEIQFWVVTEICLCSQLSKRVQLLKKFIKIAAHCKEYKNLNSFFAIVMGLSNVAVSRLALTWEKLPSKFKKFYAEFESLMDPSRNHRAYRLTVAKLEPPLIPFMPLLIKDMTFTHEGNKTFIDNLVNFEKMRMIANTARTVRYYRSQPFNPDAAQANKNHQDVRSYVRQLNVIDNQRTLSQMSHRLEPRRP
For assay [4] the target is unchanged. Briefly: Confirmatory qHTS for antagonist of cAMP-regulated guanine nucleotide exchange factor 4 (EPAC2) (AID 1645885). Further: nearly all actives have a fitted effect of over 25% in size. On activity change, negative = inhibition: on the % scale 0 is the no-effect control and ±100 the full control effect.
The target of assay [5] is Rap guanine nucleotide exchange factor 3 (Homo sapiens) (UniProt O95398). In words: Counterscreen qHTS for antagonist of cAMP-regulated guanine nucleotide exchange factor 3 (EPAC1) (AID 1645888). Further: % of control where 0% means no effect. The gist of the method: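 Rap1B–BODIPY-GDP (250 nM) with 50 uM GDP; compounds pin-transferred to 9.74 nM–152 uM final (activator) or from 7.32 nM upwards (inhibitor). Fluorescence Ex/Em 480/540 nm read at 5 and 30 min, then after adding cAMP or buffer, at room temperature.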
In general terms: Counterscreens check selectivity or assay interference.

Results filed as inconclusive are left out. A number with no mark means an inactive call. Active and inactive are the calls of the source. The call rests on the fitted dose curve; in most records, active means well fitted curve in the direction sought with a large enough effect; inconclusive means small, poorly fitted or top-dose-only effect, or another doubt; inactive means no such curve, though single readings can be large; an effect the other way counts as inactive or inconclusive.

Consider `CCOc1ccc(NC(=O)CN(C)C(=O)c2cc3c(s2)CCC3)cc1OCC`, for which, in assay [1], the Potency was 37.9 µM (active). Also, the Potency entry in assay [2], in assay [3], in assay [4] and in assay [5] was “inactive” in each case.
`Cc1cn2c(=O)cc(COC(=O)c3ccc(NC(=O)C(C)Oc4ccccc4)cc3)nc2s1` (stereo not given): the Potency result in assay [1], in assay [2], in assay [3], in assay [4] and in assay [5] was “inactive” throughout.
Consider `N#Cc1c(NC(=O)c2ccc(Br)o2)n(-c2ccccc2)c2nc3ccccc3nc12`, for which the Potency in assay [1] was 50.1 µM (active). The Potency result in assay [2] and in assay [4] was “inactive” each time. Besides, the activation in assay [3] is 1.83% [at 17.1 µM, percent relative to cAMP agonist control]. In assay [5], the activity change, negative = inhibition is -1.68% [at 30.8 µM].
For `COc1ccc(/C=C2/SC(=S)N(c3ccc(S(=O)(=O)Nc4nccs4)cc3)C2=O)cc1`, the Potency in assay [1] was 33.8 µM (active). Besides, the Potency entry in assay [2], in assay [3], in assay [4] and in assay [5] was “inactive” throughout.
`Cc1cccc(N2CCN(c3ccc(C(=O)O)cc3NC(=O)c3ccccc3F)CC2C)c1` (stereo not given): in assay [1], the Potency is 84.9 µM (active). The Potency result in assay [2], in assay [3] and in assay [5] was “inactive” each time. For the same molecule, the outcome in assay [4] is “inactive [at 12.7 µM]”.
For the molecule `CCn1c(C)nc2cc(C(=O)N/N=C(\C)c3ccccc3O)ccc21`, in assay [1], the Potency was 7.08 µM (active). Besides, the Potency entry in assay [2] and in assay [4] was “inactive” each time. In addition, the activation in assay [3] was 0.106% [at 17.1 µM, percent relative to cAMP agonist control]. The activity change, negative = inhibition in assay [5] was -28% [at 30.8 µM].
With `O=C(CCN1C(=O)S/C(=C\c2ccccc2)C1=O)Nc1ccc(S(=O)(=O)Nc2nccs2)cc1`, in assay [1], the Potency was 39.8 µM (active). Besides, the Potency result in assay [2] and in assay [4] was “inactive” in each case. The activation in assay [3] is 1.67% [at 17.1 µM, percent relative to cAMP agonist control]. Further, the activity change, negative = inhibition in assay [5] is -0.356% [at 30.8 µM].
As to `O=C(c1ccccc1)c1ccc2nc(-c3ccco3)c(-c3ccco3)nc2c1`, the Potency in assay [1] was 4.78 µM (active). Further, the Potency result in assay [2], in assay [3], in assay [4] and in assay [5] was “inactive” each time.
For the molecule `COc1ccc(NC(=O)C2=NN(c3ccccc3)C(=O)CC2)cn1`, the Potency entry in assay [1], in assay [2], in assay [3], in assay [4] and in assay [5] was “inactive” each time.
Regarding `O=C1C=C(N2CCCCC2)c2ccccc2C1=O`, the Potency in assay [1] was 25.1 µM (active). Moreover, the Potency entry in assay [2] and in assay [4] was “inactive” each time. Further, the activation in assay [3] is 2.92% [at 17.1 µM, percent relative to cAMP agonist control]. In addition, in assay [5], the activity change, negative = inhibition was -3.66% [at 30.8 µM].
For the molecule `Cc1ccc(S(=O)(=O)N2[C@@H](c3ccc(Br)cc3)C(C(=O)O)=CC[C@H]2c2ccc(C(C)C)cc2)cc1`, in assay [1], the Potency was 16.9 µM (active). Moreover, the Potency result in assay [2], in assay [3], in assay [4] and in assay [5] was “inactive” throughout.
With `O=C(c1ccco1)N(Cc1cccc([N+](=O)[O-])c1)c1ccc(Br)cc1`, the Potency result in assay [1], in assay [2], in assay [3], in assay [4] and in assay [5] was “inactive” throughout.
For `COc1cccc(C2=NN(C(=O)c3ccco3)C(O)(C(F)(F)F)C2)c1` (stereo not given), the Potency entry in assay [1], in assay [2] and in assay [4] was “inactive” in each case. Moreover, in assay [3], the activation is 1.71% [at 17.1 µM, percent relative to cAMP agonist control]. For the same molecule, the activity change, negative = inhibition in assay [5] was -10.8% [at 30.8 µM].
`CC/C(=N/NC(=O)c1ccc2c(c1)OCO2)c1ccccc1O`: the Potency in assay [1] was 15.1 µM (active). Moreover, the Potency entry in assay [2], in assay [3], in assay [4] and in assay [5] was “inactive” in each case.
With `CCOC(=O)c1ccc(NC(=O)Cn2nc(C)c3nn(-c4ccc(Cl)cc4)c(C)c3c2=O)cc1`, the Potency result in assay [1], in assay [2], in assay [3], in assay [4] and in assay [5] was “inactive” throughout.
Regarding `O=C(NN1C(=O)/C(=C/c2ccc(O)c(O)c2)SC1=S)c1ccccc1`, the Potency in assay [1] is 7.57 µM (active). Moreover, the Potency result in assay [2], in assay [3], in assay [4] and in assay [5] was “inactive” in each case.
On to `CN(c1ccc(C(=O)NCc2ccc3c(c2)OCO3)cc1)S(=O)(=O)c1ccccc1`, for which the Potency entry in assay [1], in assay [2], in assay [3], in assay [4] and in assay [5] was “inactive” each time.
Take `COc1cccc(Cn2c(=O)cc(C)c3c(C)nn(C)c32)c1`: the Potency entry in assay [1], in assay [2], in assay [3], in assay [4] and in assay [5] was “inactive” in each case.
Regarding `COc1ccc(OC)c(/C=C2\N=C(c3ccccc3)OC2=O)c1`, the Potency result in assay [1], in assay [2], in assay [3], in assay [4] and in assay [5] was “inactive” throughout.
Turning to `CC1=NN(c2ccccc2)C(=O)C1/C=C1\NC(=S)NC1=O` (stereo not given), in assay [1], the Potency is 67.5 µM (active). For the same molecule, the Potency result in assay [2], in assay [3], in assay [4] and in assay [5] was “inactive” each time.
On to `C[C@H]1CN([C@@H](C)CO)C(=O)c2cccc(NS(=O)(=O)c3ccc(Cl)cc3)c2O[C@@H]1CN(C)CC1CCCCC1`, for which the Potency result in assay [1], in assay [2] and in assay [4] was “inactive” each time. For the same molecule, the activation in assay [3] is 0% [at 17.1 µM, percent relative to cAMP agonist control]. The activity change, negative = inhibition in assay [5] was 0.127% [at 30.8 µM].
Turning to `CC1=CC2=NC(=O)/C(=C\c3cccn3CCOc3ccc(C)c(C)c3)C(=N)N2O1`, the Potency entry in assay [1], in assay [2], in assay [3], in assay [4] and in assay [5] was “inactive” each time.
Regarding `COc1ccc(C(C(=O)c2ccccc2)c2ccccc2)cc1` (stereo not given), the Potency result in assay [1], in assay [4] and in assay [5] was “inactive” each time. Moreover, the Potency was 100 µM (active) in assay [2] and 50.1 µM (active) in assay [3].
As for `O=C(c1ccco1)N(CCC(c1ccccc1)c1ccco1)Cc1ccco1` (stereo not given), the Potency in assay [1] was 75.7 µM (active). For the same molecule, the Potency result in assay [2], in assay [3], in assay [4] and in assay [5] was “inactive” each time.

The record behind these values is PubChem BioAssay (NCATS).
